The results in this text go back to PubChem BioAssay (Tox21).

The nature of assay [1]: qHTS RealTime-Glo MT Cell Viability Assay in HEK293 cells - 32 hour (AID 1224868). Note: top concentration of the series differs between compounds; nearly all actives have a fitted effect of over 50% in size. A digest of the protocol:
(§1)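 HEK293 cells seeded with NanoLuc/prosubstrate reagent, rested 5 h at 37 C, then dosed and kept at 37 C up to 40 h. Nonlytic real-time luminescence from viable cells read at 0, 8, 16, 24, 32 and 40 h.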

A short description of assay [2]: qHTS RealTime-Glo MT Cell Viability Assay in HepG2 cells - 40 hour (AID 1224870). Note: nearly all actives have a fitted effect of over 50% in size. In short, it runs like this: (§2)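 HepG2 cells (600/well) mixed with RealTime-Glo MT reagent, settled 5 h at 37 C/5% CO2 before compound addition. Nonlytic NanoLuc luminescence from viable-cell prosubstrate reduction read repeatedly during 40 h treatment at 37 C.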
Assay [3] can be described thus: qHTS RealTime-Glo MT Cell Viability Assay in HEK293 cells - 16 hour (AID 1224872). Note: top concentration of the series differs between compounds; nearly all actives have a fitted effect of over 50% in size. In short, it runs like this: as §1
Assay [4] can be described thus: qHTS RealTime-Glo MT Cell Viability Assay in HepG2 cells - 8 hour (AID 1224873). Note: nearly all actives have a fitted effect of over 55% in size. A digest of the protocol:
as §2

Assay [5] is described as follows: qHTS RealTime-Glo MT Cell Viability Assay in HEK293 cells - 40 hour (AID 1224874). Note: nearly all actives have a fitted effect of over 50% in size. As to conditions: RealTime-Glo luminescence; max response: hits give low values. A digest of the protocol:
(§3)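 Viable HEK293 cells reduce a cell-permeant prosubstrate; the product diffuses out and is consumed by NanoLuc in the medium to give light. Compounds went in after a 5 h incubation and plates were read over the treatment course.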

The nature of assay [6]: A CellTox Green Cytotoxicity Assay to monitor cytotoxicity in HepG2 cells - 16 hour (AID 1224876). Note: nearly all actives have a fitted effect of over 45% in size. In short, it runs like this: (§4)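 Using 1536-well format, dye-containing HepG2 suspension was seeded, allowed 5 h at 37 C/5% CO2, dosed by pintool with compounds, positive and negative controls, and imaged for fluorescence across 40 h.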
Assay [7] can be described thus: qHTS RealTime-Glo MT Cell Viability Assay in HepG2 cells - 32 hour (AID 1224877). Note: nearly all actives have a fitted effect of over 55% in size. A digest of the protocol: (§5)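 HepG2 cells (600/well) were dispensed with RealTime-Glo reagents, incubated 5 h at 37 °C, then treated with compounds in DMSO for up to 40 h. Nonlytic NanoLuc luminescence reflecting viable cells was read at each stated time point.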
The nature of assay [8]: A CellTox Green Cytotoxicity Assay to monitor cytotoxicity in HepG2 cells - 24 hour (AID 1224878). Note: nearly all actives have a fitted effect of over 45% in size. In short, it runs like this:
as §4

Assay [9] is described as follows: A CellTox Green Cytotoxicity Assay to monitor cytotoxicity in HepG2 cells - 40 hour (AID 1224879). Note: nearly all actives have a fitted effect of over 40% in size. In short, it runs like this: as §4
Assay [10] is described as follows: qHTS RealTime-Glo MT Cell Viability Assay in HEK293 cells - 0 hour (AID 1224880). For activity change, negative = cytotoxicity: top concentration of the series differs between compounds. Note: nearly all actives have a fitted effect of over 45% in size. Note: potency is the fitted concentration of half-maximal effect. In short, it runs like this: as §3
Assay [11] can be described thus: A CellTox Green Cytotoxicity Assay to monitor cytotoxicity in HepG2 cells - 0 hour (AID 1224882). Note: nearly all actives have a fitted effect of over 35% in size. In short, it runs like this:
as §4

Assay [12] is described as follows: A CellTox Green Cytotoxicity Assay to monitor cytotoxicity in HepG2 cells - 32 hour (AID 1224883). Note: nearly all actives have a fitted effect of over 50% in size. A digest of the protocol: as §4
Assay [13] in a line: A CellTox Green Cytotoxicity Assay to monitor cytotoxicity in HEK293 cells - 8 hour (AID 1224884). Note: nearly all actives have a fitted effect of over 35% in size. A digest of the protocol: (§6)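 Fluorescence intensity, read at 0, 8, 16, 24, 32 and 40 h of compound treatment, reflected dye binding to DNA of dead HEK293 cells; compounds (23 nL, DMSO) were added 5 h after plating cells with reagent.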
The nature of assay [14]: qHTS RealTime-Glo MT Cell Viability Assay in HepG2 cells - 16 hour (AID 1224885). Note: nearly all actives have a fitted effect of over 50% in size. In short, it runs like this:
as §5

Assay [15] is described as follows: A CellTox Green Cytotoxicity Assay to monitor cytotoxicity in HEK293 cells - 0 hour (AID 1224869). Note: nearly all actives have a fitted effect of over 50% in size. A digest of the protocol: as §6
The nature of assay [16]: A CellTox Green Cytotoxicity Assay to monitor cytotoxicity in HEK293 cells - 40 hour (AID 1224871). Note: nearly all actives have a fitted effect of over 45% in size. A digest of the protocol:
as §6

Assay [17] is described as follows: A CellTox Green Cytotoxicity Assay to monitor cytotoxicity in HEK293 cells - 32 hour (AID 1224881). Note: nearly all actives have a fitted effect of over 40% in size. In short, it runs like this:
as §6

A short description of assay [18]: A CellTox Green Cytotoxicity Assay to monitor cytotoxicity in HEK293 cells - 24 hour (AID 1224875). In short, it runs like this: as §6

Molecules are shown by their SMILES. Values without a mark were called inactive. Inconclusive results are not listed. Calls of active or inactive are those of the source. Calls come from the whole dose curve; as a rule, active = well fitted curve in the direction sought with a large enough effect in the repeat runs; inconclusive = weak or mixed curves; inactive = no such curve, though single readings can be large; an effect the other way counts as inactive or inconclusive.
% is set by controls: 0 for no effect and ±100 for the full control effect.

In the case of `CC(=O)Nc1ccc(OC(=O)c2ccccc2OC(C)=O)cc1`, the Potency entry in assay [1], in assay [3], in [6], in assay [8], in [9] and in assay [10] was “inactive” each time. The Potency entry in assay [11], in assay [12] and in [13] was “inactive” in each case. The call in assay [2], in assay [4], in [7] and in assay [14] was inactive. Further, the max response in assay [5] is 3.46%.

`NCCOCCN`: the Potency result in assay [1], in [15], in assay [16], in assay [3], in [6] and in [8] was “inactive” throughout. Moreover, the Potency result in assay [9], in assay [10], in assay [17], in assay [11], in assay [12] and in assay [13] was “inactive” throughout. Further, the call in assay [2], in [4], in assay [7] and in [14] was inactive. Besides, the max response in assay [5] was 1.68%.

In the case of `CC(=O)CC(=O)OC(C)(C)C`, the Potency entry in assay [1], in [15], in assay [16], in assay [3], in [8] and in assay [9] was “inactive” throughout. Besides, the Potency entry in assay [10], in [17], in assay [11] and in assay [12] was “inactive” each time. The call in assay [2], in [4], in assay [7] and in assay [14] was inactive. Moreover, the max response in [5] is 1.26%.

For the molecule `OC[C@H]1O[C@@H](O[C@@H]2[C@@H](CO)O[C@](O)(CO)[C@H]2O)[C@H](O)[C@@H](O)[C@H]1O`, the Potency entry in assay [1], in assay [16], in [3], in assay [18], in [8] and in [9] was “inactive” throughout. Further, the Potency result in [10], in [17], in [12] and in assay [13] was “inactive” in each case. The molecule was called inactive in assay [2], in assay [4], in [7] and in [14]. For the same molecule, the max response in assay [5] is 1.5%.

For the molecule `CC1(C)Oc2ccc(C#N)cc2[C@@H](N2CCCC2=O)[C@@H]1O`, the Potency entry in assay [1], in assay [15], in [3], in assay [18], in [6] and in [8] was “inactive” in each case. For the same molecule, the Potency result in assay [9], in [10], in [17], in [11], in assay [12] and in [13] was “inactive” in each case. Further, the outcome in assay [2], in assay [4], in assay [7] and in assay [14] was inactive. The max response in assay [5] is 2.51%.

As to `CCCCSCCCC`, the Potency entry in assay [1], in assay [15], in [16], in [3], in [18] and in [6] was “inactive” each time. The Potency result in assay [8], in assay [9], in assay [10], in assay [17], in assay [11] and in assay [12] was “inactive” in each case. Further, the Potency entry in assay [13] is “inactive”. Also, the call in [2], in assay [4], in assay [7] and in [14] was inactive. For the same molecule, the max response in assay [5] is 1.22%.

As for `CN(C)CC/C=C1/c2ccccc2COc2ccc(CC(=O)O)cc21`, the Potency result in assay [16], in assay [18], in [6], in assay [8], in [9] and in [17] was “inactive” throughout. In addition, the Potency result in assay [12] and in [13] was “inactive” each time.

Consider `CC(C)OC(=O)OCOP(=O)(CO[C@H](C)Cn1cnc2c(N)ncnc21)OCOC(=O)OC(C)C`, for which the Potency entry in assay [1], in assay [15], in [16], in [3], in assay [18] and in assay [6] was “inactive” in each case. Also, the Potency entry in assay [8], in assay [9], in assay [10], in assay [17], in [12] and in assay [13] was “inactive” in each case. Moreover, the result in assay [2], in assay [4], in assay [7] and in assay [14] was inactive. In assay [5], the max response was 2.48%.

For the molecule `C[C@]12CCC(=O)C=C1CC[C@H]1[C@@H]3CC[C@](O)(C(=O)CO)[C@@]3(C)C[C@H](O)[C@@]12F`, the Potency entry in assay [1], in assay [15], in assay [16], in assay [3], in assay [18] and in assay [6] was “inactive” throughout. In addition, the Potency entry in assay [8], in assay [9], in assay [17], in assay [11], in assay [12] and in assay [13] was “inactive” throughout. Also, the molecule was called inactive in assay [2], in assay [4], in assay [7] and in assay [14]. Besides, the max response in assay [5] was -26.1%. The Potency in assay [10] is 9.52 µM (active).

For the molecule `CCn1cc(C(=O)O)c(=O)c2cnc(N3CCCC3)nc21`, the activity change, negative = cytotoxic in assay [1] is 10% [at 6.97 µM]; in assay [2] it was 1.51% [at 6.97 µM]; in assay [7], -0.35% [at 6.97 µM]; in assay [14], 2.96% [at 6.97 µM]. For the same molecule, the cytotoxicity in assay [15] is 1.5% [at 6.97 µM]; in assay [8] it was 0.605% [at 6.97 µM]. The cytotoxicity increase in assay [16] is 3.57% [at 6.97 µM]; in assay [6], 3.06% [at 6.97 µM]; in assay [9] it was 2.25% [at 6.97 µM]; in [17], 4.33% [at 6.97 µM]; in [12] it was -0.981% [at 6.97 µM]; in assay [13] it was 0.169% [at 6.97 µM]. For the same molecule, the values for the activity change, negative = cytotoxicity in assay [3] and in assay [10] were 1.68% [at 6.97 µM] and 0.136% [at 6.97 µM], respectively. Further, the max response in [5] is 10.4%.

As to `NCc1ccc(S(N)(=O)=O)cc1`, the Potency entry in [1], in assay [16], in assay [3], in assay [18], in assay [6] and in [8] was “inactive” in each case. The Potency entry in [9], in [10], in assay [17], in assay [11], in assay [12] and in assay [13] was “inactive” each time. Moreover, the outcome in assay [2], in [4], in [7] and in assay [14] was inactive. Further, the max response in [5] was 4.4%.

In the case of `CC1(C)O[C@H]2CC(=O)OC[C@]23[C@H]2CC[C@@]4(C)[C@H](c5ccoc5)OC(=O)[C@H]5O[C@]54[C@]2(C)C(=O)C[C@@H]13`, the Potency entry in assay [1], in assay [15], in [16], in assay [3], in [18] and in assay [6] was “inactive” in each case. The Potency entry in [8], in [9], in assay [10], in [17], in [12] and in assay [13] was “inactive” in each case. The call in assay [2], in assay [7] and in assay [14] was inactive. The max response in assay [5] was 3.36%.

`O=C1NC(c2ccccc2)(c2ccccc2)C(=O)N1COP(=O)(O)O`: the Potency entry in assay [1], in assay [16], in assay [3], in [18], in [6] and in assay [8] was “inactive” throughout. Further, the Potency entry in assay [9], in assay [10], in [17], in [11], in assay [12] and in assay [13] was “inactive” each time. Further, the call in assay [2], in [4], in assay [7] and in [14] was inactive. Also, the max response in [5] is -5.37%.

Consider `Cc1c(Cl)cccc1Cl`, for which the Potency result in [1], in [15], in assay [16], in assay [3], in [18] and in assay [6] was “inactive” in each case. For the same molecule, the Potency entry in assay [8], in assay [9], in [10], in assay [17], in assay [12] and in assay [13] was “inactive” each time. The molecule was called inactive in assay [2], in assay [4], in assay [7] and in assay [14]. The max response in assay [5] was -1.25%.

Take `O=C(NCN1CCOCC1)c1cnccn1`: the Potency entry in assay [1], in [15], in assay [16], in assay [3], in [6] and in assay [8] was “inactive” throughout. Moreover, the Potency result in assay [9], in assay [10], in [17], in assay [11], in assay [12] and in assay [13] was “inactive” throughout. The molecule was classed as inactive in assay [2], in assay [4], in [7] and in [14]. The max response in assay [5] is 2.14%.
